Among the test systems are T-47D breast; BT-549 breast; MDA-MB-435 melanoma; SW-620 colon; MCF7 breast; HCT-116 colon; HCC-2998 colon; KM12 colon.
What all share (assay): NCI-60 one-dose screen, 48 h (100 = growth as untreated, 0 = no growth, -100 = all killed)
Holding throughout (conditions): 10 µM unless noted

Molecules are shown by their SMILES. This is part of a sample that, as a whole, favours compounds with a hit. Of some 83,000 tested, about 20% had one in any assay.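 Growth was measured after 48 h exposure to one concentration of compound in 96-well plates. Values under 10 count as active.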 A number with no mark means an inactive call. The source made the active and inactive calls.

Take `COc1ccc(C(=O)c2cc(C)c(OC)c(C)c2)c(OC)c1N(C(=O)C(Cl)Cl)C(=O)C(Cl)Cl`: the growth was 52.4% in the assay on T-47D breast; 5.7% (active) with BT-549 breast; -37.5% (active) in the assay on MDA-MB-435 melanoma; 19% in the assay on SW-620 colon; 13.4% in the assay on MCF7 breast; 4.88% (active) with HCT-116 colon. Besides, the growth with HCC-2998 colon was 14.7%; in the assay on KM12 colon, 5.55% (active).
With `O=C(CNCCO)Nc1ccc2ncnc(Nc3ccc(OCc4cccc(F)c4)c(Cl)c3)c2c1`, the growth with T-47D breast was 45.2%; in the assay with BT-549 breast, 80.5%; in the assay on MDA-MB-435 melanoma, 96.8%; in the assay on SW-620 colon it was 106%; in the assay with MCF7 breast, 82.5%; with HCT-116 colon, 64.3%. Moreover, the growth in the assay on HCC-2998 colon is 97%; with KM12 colon, 87%.
In the case of `NC(=O)c1ncn(C2OC(CO)C(O)C2O)n1` (stereo not given), the growth in the assay with T-47D breast is 84.6%; with BT-549 breast, 96.8%; in the assay on MDA-MB-435 melanoma, 107%; in the assay with SW-620 colon, 70.9%; with MCF7 breast, 80.8%; with HCT-116 colon it was 57.5%. In addition, the figures for the growth in the assay on HCC-2998 colon and in the assay with KM12 colon were 92.8% and 98.3%, respectively.
With `COc1ccc(C(O)c2cc3c(N)c(C(=O)Nc4cccc(OC)c4)sc3nc2C)cc1` (stereo not given), the growth in the assay with T-47D breast was 62.8%; in the assay with BT-549 breast, 26.5%; with MDA-MB-435 melanoma, -9.54% (active); in the assay with SW-620 colon, 19.9%; in the assay on MCF7 breast it was 17.8%; in the assay with HCT-116 colon, 5.98% (active). The figures for the growth in the assay on HCC-2998 colon and with KM12 colon were 5.05% (active) and 2.91% (active), respectively.
Turning to `COc1ccc(NC(=O)c2sc3nc(C)c(C(O)c4ccc(OC)cc4)cc3c2N)cc1` (stereo not given), the growth with T-47D breast is 56.8%; in the assay on BT-549 breast it was 28.8%; in the assay with MDA-MB-435 melanoma, -2.11% (active); with SW-620 colon it was 33.8%; in the assay on MCF7 breast it was 13.7%; in the assay on HCT-116 colon, 15.3%. Also, the growth in the assay on HCC-2998 colon was 20.4%; in the assay with KM12 colon, 20.7%.
With `CCCCCCCCOC(=O)c1ccc(O)c(OC)c1`, the growth was 82.7% in the assay on T-47D breast; 102% in the assay on BT-549 breast; 106% in the assay on MDA-MB-435 melanoma; 109% in the assay with SW-620 colon; 66.9% in the assay on MCF7 breast; 102% in the assay on HCT-116 colon. In addition, the growth in the assay with HCC-2998 colon was 97.9%; with KM12 colon, 102%.
In the case of `Cc1nccc2c3ccc(OCc4cn(-c5ccc(Cl)cc5)nn4)cc3n(CCCc3ccccc3)c12`, the growth is 74.7% in the assay on T-47D breast; 31.8% in the assay on BT-549 breast; 27.8% in the assay on MDA-MB-435 melanoma; 12.9% in the assay on SW-620 colon; 20.2% in the assay on MCF7 breast; 31.7% in the assay with HCT-116 colon. Also, the growth in the assay on HCC-2998 colon is 70.9%; in the assay with KM12 colon it was 35.2%.
Take `Clc1nc(Nc2ccccc2)nc(Nc2ccccc2)n1`: the growth was 76.1% in the assay with T-47D breast; 90.5% in the assay with BT-549 breast; 108% with MDA-MB-435 melanoma; 108% with SW-620 colon; 92.4% in the assay on MCF7 breast; 93.2% with HCT-116 colon. For the same molecule, the results for the growth with HCC-2998 colon and in the assay with KM12 colon were 93.3% and 102%, respectively.
For `CCCCN(CCCC)CCc1c(C)cc(C)c(CCN(CCCC)CCCC)c1O`, the growth in the assay on T-47D breast is 5.78% (active); with BT-549 breast, 43.3%; with MDA-MB-435 melanoma, 17.1%; in the assay on SW-620 colon, 24.1%; with MCF7 breast, 12.8%; in the assay with HCT-116 colon, 6.6% (active). The values for the growth in the assay with HCC-2998 colon and with KM12 colon were 19.6% and 41.4%, respectively.
Consider `C/C(=C(/c1ccccc1)c1ccc(OCC(O)CNCCN2CCOCC2)cc1)c1ccccc1` (stereo not given), for which the growth in the assay on T-47D breast is 89.3%; in the assay on BT-549 breast it was 105%; in the assay on MDA-MB-435 melanoma, -63.8% (active); in the assay on SW-620 colon it was 49%; in the assay with MCF7 breast it was 44.6%; with HCT-116 colon it was 106%. The growth with HCC-2998 colon is -59.6% (active); with KM12 colon, 54.3%.
Regarding `O=C(N/N=C/c1ccncc1)c1ccccc1Nc1cccc(C(F)(F)F)c1`, the growth in the assay with T-47D breast is 58.2%; in the assay on BT-549 breast, 69.3%; in the assay with MDA-MB-435 melanoma, 112%; in the assay with SW-620 colon it was 95.7%; in the assay on MCF7 breast it was 104%; in the assay with HCT-116 colon, 69.2%. Further, the growth in the assay on HCC-2998 colon and in the assay with KM12 colon was 77.8% each time.
For the molecule `CCN(CC)CCCC(C)Nc1cc(-c2cccc(OC(F)(F)F)c2)nc2ccc(N3CCCC3)cc12` (stereo not given), the growth is -19.3% (active) in the assay on T-47D breast; 78.7% in the assay with BT-549 breast; -84.4% (active) in the assay on MDA-MB-435 melanoma; -37.5% (active) in the assay with SW-620 colon; -10% (active) with MCF7 breast; -53.7% (active) in the assay on HCT-116 colon. For the same molecule, the growth in the assay with HCC-2998 colon was -58.2% (active); in the assay on KM12 colon, 7.78% (active).
With `CN1CCN(c2c(F)cc(NC3=C(Cl)C(=O)c4ncccc4C3=O)cc2F)CC1`, the growth was 16.1% in the assay on T-47D breast; 106% in the assay with BT-549 breast; 21% in the assay on MDA-MB-435 melanoma; -68.4% (active) in the assay with SW-620 colon; -58.3% (active) with MCF7 breast; -11.3% (active) with HCT-116 colon. The growth with HCC-2998 colon was 108%; in the assay on KM12 colon it was 105%.
For `O=C(NCCc1ccccn1)OCc1nc2nc(Cl)nc(N3CCOCC3)c2[nH]1`, the growth in the assay on T-47D breast was 33.5%; in the assay on BT-549 breast, 8.16% (active); with MDA-MB-435 melanoma it was 11.9%; with SW-620 colon, -37.2% (active); in the assay on MCF7 breast, 15.6%; in the assay on HCT-116 colon it was -71.8% (active). Further, the growth was 77.6% in the assay on HCC-2998 colon and 12.2% with KM12 colon.
Consider `COc1ccc(-c2nc(SCCC(C)C)nc(N/N=C(/C)c3ccc(C)cc3)c2C#N)cc1`, for which the growth is 87.1% in the assay with T-47D breast; 91% with BT-549 breast; 103% with MDA-MB-435 melanoma; 95.2% in the assay with SW-620 colon; 91.4% with MCF7 breast; 93.2% in the assay on HCT-116 colon. In addition, the growth was 99% with HCC-2998 colon and 93.5% in the assay with KM12 colon.

For the origin of these results see PubChem BioAssay (NCI).
